From PubChem BioAssay (Tox21) come the findings set out here.

Experiment [1] is described as follows: qHTS assay to identify small molecule antagonists of the glucocorticoid receptor (GR) signaling pathway - cell viability counter screen (AID 720693; also: nearly all actives have a fitted effect of over 55% in size; also: potency is read from the fitted curve at half-maximal effect). (In general: Quantitative high-throughput screening tests each substance at several concentrations.)
The nature of experiment [2]: qHTS assay for identifying genotoxic compounds that show differential cytotoxicity against isogenic chicken DT40 cell lines with known DNA damage response pathways - wild type cell line (AID 743012). Also: nearly all actives have a fitted effect of over 60% in size. Also: potency is read from the fitted curve at half-maximal effect. In outline: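 Viability of DNA repair-proficient chicken DT40 cells was assessed by CellTiter-Glo luminescence following 40 h compound exposure at 37 C/5% CO2.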
A short description of experiment [3]: qHTS assay for identifying genotoxic compounds that show differential cytotoxicity against isogenic chicken DT40 cell lines with known DNA damage response pathways - Rev3 mutant cell line (AID 743014). Also: nearly all actives have a fitted effect of over 55% in size. Also: potency is read from the fitted curve at half-maximal effect.
The nature of experiment [4]: qHTS assay to identify small molecule antagonists of the androgen receptor (AR) signaling pathway - cell viability counter screen (AID 743033; also: nearly all actives have a fitted effect of over 45% in size; also: potency is read from the fitted curve at half-maximal effect).
Experiment [5] is described as follows: qHTS assay to identify small molecule antagonists of the androgen receptor (AR) signaling pathway using the MDA cell line - cell viability counter screen (AID 743041; also: nearly all actives have a fitted effect of over 45% in size; also: potency is read from the fitted curve at half-maximal effect). In outline:
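qHTS viability read-out; MDA-kb2 AR-luc; R1881-stimulated; 16 h exposure at 37C, 0% CO2; CellTiter-Fluor, 30 min; fluorescence intensity.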

A short description of experiment [6]: qHTS assay for identifying genotoxic compounds that show differential cytotoxicity against isogenic chicken DT40 cell lines with known DNA damage response pathways - Rad54/Ku70 mutant cell line (AID 743015). Also: nearly all actives have a fitted effect of over 60% in size. Also: potency is read from the fitted curve at half-maximal effect.
Experiment [7] has as its target Androgen receptor (Homo sapiens) (UniProt P10275). As to the kind of experiment: qHTS assay to identify small molecule agonists of the androgen receptor (AR) signaling pathway using the MDA cell line (AID 743040; also: nearly all actives have a fitted effect of over 20% in size; also: potency is read from the fitted curve at half-maximal effect). In outline: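 Agonist activity is measured as luciferase luminescence in human MDA-kb2 cells whose MMTV reporter responds to both AR and GR. Compounds in DMSO incubate 16 h at 37C, 0% CO2, and ONE-Glo is read after 30 min.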

The target is the same in experiment [8]. As to the kind of experiment: qHTS assay to identify small molecule agonists of the androgen receptor (AR) signaling pathway (AID 743036; active = well fitted activation curve with a large enough effect in the signal ratio in the repeat runs, with a control signal flat, not every such curve was filed as active; the % refers to the signal ratio). In outline:
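AR-UAS-bla HEK293 cells, plated 4 h before dosing, were treated with compound for 16 h at 37C. beta-Lactamase reporter read after 2 h with LiveBLAzer B/G FRET substrate at room temperature.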

Experiment [9] has the same target. Description: qHTS assay to identify small molecule antagonists of the androgen receptor (AR) signaling pathway using the MDA cell line (AID 743042; also: nearly all actives have a fitted effect of over 55% in size; also: potency is read from the fitted curve at half-maximal effect). In outline: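 MDA-kb2 cells (human breast carcinoma, stably carrying an MMTV-luciferase reporter responsive to AR and GR) were plated at 3,000 cells/well and preincubated 5 hr at 37C, then given compound plus R1881 agonist for 16 h. ONE-Glo luminescence was read.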

Experiment [10] has the same target. As to the kind of experiment: qHTS assay to identify small molecule antagonists of the androgen receptor (AR) signaling pathway (AID 743035; active = well fitted inhibition curve with a large enough effect in the signal ratio in the repeat runs, not every such curve was filed as active; the % refers to the signal ratio; also: potency is read from the fitted curve at half-maximal effect). In outline: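 Reporter HEK293 cells were exposed to compounds and R1881 overnight (16 h, 37C); beta-lactamase activity was then quantified by FRET fluorescence.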

SMILES strings stand for the structures. Values joined by “and” are separate entries in the source; they are usually repeats but may differ in a detail not shown here. Equal entries are not always repeated. Results filed as inconclusive are left out. Active and inactive are the calls of the source. Unless noted, calls follow the shape of the dose curve; as a rule, active = well fitted curve in the direction sought with a large enough effect in the repeat runs; inconclusive = weak or mixed curves; inactive = no such curve, though single readings can be large; an effect the other way counts as inactive or inconclusive.

Chain of Androgen receptor (Homo sapiens) (P10275 whole entry, looked up): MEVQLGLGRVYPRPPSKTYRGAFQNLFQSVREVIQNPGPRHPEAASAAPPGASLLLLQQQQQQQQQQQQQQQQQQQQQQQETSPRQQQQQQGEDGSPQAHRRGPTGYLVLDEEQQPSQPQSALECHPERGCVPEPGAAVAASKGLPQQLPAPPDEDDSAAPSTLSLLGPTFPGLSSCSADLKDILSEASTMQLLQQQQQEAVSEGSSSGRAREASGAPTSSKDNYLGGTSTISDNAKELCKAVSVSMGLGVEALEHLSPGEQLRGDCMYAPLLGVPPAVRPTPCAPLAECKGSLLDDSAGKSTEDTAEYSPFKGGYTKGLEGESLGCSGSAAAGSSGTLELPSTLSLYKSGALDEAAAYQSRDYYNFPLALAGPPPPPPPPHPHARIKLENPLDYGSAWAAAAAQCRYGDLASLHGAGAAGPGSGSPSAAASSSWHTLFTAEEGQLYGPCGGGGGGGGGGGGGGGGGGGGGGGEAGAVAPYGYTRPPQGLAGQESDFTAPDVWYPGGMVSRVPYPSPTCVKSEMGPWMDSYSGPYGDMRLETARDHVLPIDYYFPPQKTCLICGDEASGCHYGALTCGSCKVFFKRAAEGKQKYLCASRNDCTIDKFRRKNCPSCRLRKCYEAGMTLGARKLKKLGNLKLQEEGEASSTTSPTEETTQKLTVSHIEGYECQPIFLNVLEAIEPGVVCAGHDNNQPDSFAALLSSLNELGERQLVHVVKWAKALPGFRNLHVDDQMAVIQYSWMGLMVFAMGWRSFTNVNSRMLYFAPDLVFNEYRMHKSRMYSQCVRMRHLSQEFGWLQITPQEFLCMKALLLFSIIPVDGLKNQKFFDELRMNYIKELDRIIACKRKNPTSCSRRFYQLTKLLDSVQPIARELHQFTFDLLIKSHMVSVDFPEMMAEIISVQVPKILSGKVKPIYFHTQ

As to `CC(CN(C)C)CN1c2ccccc2CCc2ccccc21` (centres undefined), the Potency result in [1], in experiment [4] and in [5] was “inactive” throughout. The Potency in experiment [2] is 11.4 µM (active); in experiment [3], 12.7 µM (active).

Take `CNCC[C@H](Oc1cccc2ccccc12)c1cccs1`: in [1], the Potency result was “inactive”. Besides, the Potency was 5.31 µM (active) in experiment [2], 9.44 µM (active) in experiment [3], 9.44 µM (active) in experiment [6] and 24.8 µM (active) in [5].

On to `SCCCCCCCCS`, for which the Potency result in experiment [1], in experiment [4] and in experiment [5] was “inactive” each time. Further, the Potency in [2] was 68.6 µM (active); in experiment [6] it was 54.5 µM (active).

With `CC(C)N=C(N)/N=C(\N)Nc1ccc(Cl)cc1`, the Potency entry in [1] and in [5] was “inactive” in each case. In addition, the results for the Potency in experiment [2], in [3] and in experiment [6] were 3.59 µM (active), 12.7 µM (active) and 10.1 µM (active), respectively.

For the compound `CCCCCCCC/C=C\CCCCCCCC(=O)NCc1ccc(O)c(OC)c1`, the Potency in experiment [1] was 21.3 µM (active); in experiment [2] it was 13.3 µM (active); in [6] it was 18.8 µM (active). In addition, the Potency result in experiment [4] and in experiment [5] was “inactive” each time.

For the compound `CN(Cc1cc(Br)cc(Br)c1N)C1CCCCC1`, the Potency result in experiment [1] and in [5] was “inactive” throughout. In addition, the Potency is 10.6 µM (active) in experiment [2], 6.68 µM (active) in experiment [3] and 10.6 µM (active) in experiment [6].

As for `COc1cc(C(C)C)c2c(c1)S(=O)(=O)N(COc1cc(=O)n3cccc(OCCN4CCCCC4)c3n1)C2=O`, the Potency result in experiment [1], in experiment [7] and in experiment [5] was “inactive” throughout. Besides, the Potency in experiment [2] was 13 µM (active); in experiment [3], 16.4 µM (active); in experiment [6], 13 µM (active).

For `CC(C(O)c1ccccc1)N(C)CCOC(c1ccccc1)c1ccccc1` (centres undefined), the Potency result in [1] was “inactive”. The Potency was 5.31 µM (active) in experiment [2], 8.41 µM (active) in experiment [3], 9.44 µM (active) in [6] and 26.6 µM (active) in experiment [5].

Take `Nc1ccc2cc3ccc(N)cc3nc2c1`: the Potency was 19 µM (active) in [1]; 2.66 µM (active) and 5.45 µM (active) in experiment [2]; 2.98 µM (active) and 2.73 µM (active) in experiment [3]; 1.33 µM (active) and 1.37 µM (active) in experiment [6]. Also, the Potency entry in [7] is “inactive”.

In the case of `CCCCCCCCCCCCCC[n+]1ccccc1`, the Potency is 13.8 µM (active) in experiment [1]; 0.122 µM (active) in [2]; 0.077 µM (active) in experiment [3]; 0.109 µM (active) in experiment [6]; 12.3 µM (active) in [4]; 4.33 µM (active) in experiment [5].

For the compound `CCN(CC)CCOC(=O)C1(C2CCCCC2)CCCCC1`, the Potency result in [1], in experiment [7] and in [9] was “inactive” throughout. Further, the Potency in experiment [2] was 26.6 µM (active); in experiment [3], 21.1 µM (active); in experiment [6] it was 23.7 µM (active). For the same compound, the call in experiment [8] was inactive.

Regarding `COC(=O)NCCC[Si](OC)(OC)OC`, the Potency result in [1], in experiment [4] and in experiment [5] was “inactive” each time. Moreover, the results for the Potency in [2] and in experiment [3] were 61.1 µM (active) and 68.6 µM (active), respectively.

Take `CN(C)c1ccc(N=NS(=O)(=O)O)cc1`: the Potency entry in experiment [1] and in [7] was “inactive” in each case. For the same compound, the Potency in experiment [2] is 22.9 µM (active); in experiment [3], 26.1 µM (active); in experiment [6], 22 µM (active); in experiment [5], 14.4 µM (active); in experiment [9] it was 23.7 µM (active).

For the compound `CC(C)(c1cc(Br)c(OCCO)c(Br)c1)c1cc(Br)c(OCCO)c(Br)c1`, the Potency in experiment [1] is 38 µM (active); in experiment [2], 7.52 µM (active); in [3] it was 13.4 µM (active); in [6], 16.8 µM (active); in experiment [10] it was 17 µM (active); in experiment [9], 42.3 µM (active). Further, the compound was classed as inactive in experiment [8]. Further, the Potency entry in [7] is “inactive”.

For `CCN(CC)CCSC(=O)C(c1ccccc1)c1ccccc1`, the Potency entry in experiment [1], in experiment [3], in [4] and in [5] was “inactive” throughout. In [2], the Potency is 26.6 µM (active).

Turning to `CCCCCCOc1cc(C)c(O)c(C)c1C`, the Potency in experiment [1] is 49.6 µM (active); in [2], 19.6 µM (active); in experiment [3], 22 µM (active); in experiment [6] it was 15.5 µM (active). Further, the Potency result in experiment [5] is “inactive”.

In the case of `c1ccc(Nc2cccc3ccccc23)cc1`, the Potency in experiment [1] is 44.2 µM (active); in experiment [2], 69.5 µM (active); in experiment [3], 61.9 µM (active) and 61.1 µM (active); in experiment [6], 55.2 µM (active) and 61.1 µM (active). Besides, in experiment [5], the Potency entry was “inactive”.

Regarding `CSc1c(Cl)c(Cl)c(Cl)c(Cl)c1Cl`, the Potency entry in experiment [1], in experiment [2], in [6], in [4] and in experiment [5] was “inactive” throughout.

For `Oc1ccc(-c2ccccc2)c(Cl)c1`, the Potency entry in experiment [1], in [2], in [5] and in experiment [9] was “inactive” throughout. The Potency was 30.6 µM (active) in experiment [3], 30.6 µM (active) in experiment [6] and 68.6 µM (active) in [7]. Moreover, the outcome in [8] was inactive.

In the case of `CCN(CC)CCCN(c1ccccc1)C1Cc2ccccc2C1`, the Potency in experiment [1] is 23.9 µM (active); in experiment [2], 0.531 µM (active); in experiment [3], 0.944 µM (active); in experiment [6] it was 1.5 µM (active); in [5], 11.9 µM (active).

With `CCCCCCOc1ccc(O)cc1`, the Potency entry in experiment [1], in experiment [7], in [5] and in [9] was “inactive” throughout. The Potency in experiment [2] is 6.11 µM (active); in experiment [3] it was 5.45 µM (active); in experiment [6] it was 7.7 µM (active); in experiment [10], 24.5 µM (active).

`CCN(CC)CCNc1ccc(CO)c2sc3ccccc3c(=O)c12`: in experiment [1], the Potency entry is “inactive”. For the same compound, the Potency in experiment [2] was 0.841 µM (active); in [3], 0.298 µM (active); in experiment [6] it was 0.237 µM (active); in [5], 26.6 µM (active).

Take `CCCCN(CCCC)CCC(O)c1cc2c(Cl)cc(Cl)cc2c2cc(C(F)(F)F)ccc12` (centres undefined): the Potency entry in [1], in experiment [4] and in experiment [5] was “inactive” each time. Further, the Potency in experiment [2] was 11.4 µM (active); in experiment [6], 10.1 µM (active).

On to `Cn1cnc2ncnc(N)c21`, for which the Potency entry in experiment [1], in [2], in [3], in [6], in experiment [4] and in experiment [5] was “inactive” throughout.

In the case of `CN(C)CCCN1c2ccccc2Sc2ccc(C(F)(F)F)cc21`, the results for the Potency in experiment [2], in [3] and in experiment [6] were 7.5 µM (active), 8.41 µM (active) and 11.9 µM (active), respectively.

`C=CC(=O)OCCC#N`: the Potency result in experiment [1], in [3], in experiment [4], in [10], in experiment [7] and in experiment [5] was “inactive” in each case. In addition, the Potency entry in experiment [9] was “inactive”. Moreover, the result in [8] was inactive.

Regarding `NCCCC(O)(P(=O)(O)O)P(=O)(O)O`, the Potency entry in [1], in [4] and in experiment [5] was “inactive” in each case.

For `CCOC(=O)[C@@](C)(N)Cc1ccc(O)c(O)c1`, the Potency result in [1], in experiment [3], in experiment [6] and in experiment [5] was “inactive” throughout.

Consider `CC1(C)C(=O)N(Br)C(=O)N1Br`, for which the Potency entry in experiment [1], in [4], in experiment [10], in [7], in experiment [5] and in experiment [9] was “inactive” each time.

On to `CC(C)(C)c1cc(/C=C2\SC(=N)NC2=O)cc(C(C)(C)C)c1O`, for which the Potency in [2] is 43.3 µM (active); in experiment [3] it was 61.1 µM (active); in experiment [6] it was 17.2 µM (active); in experiment [4], 49 µM (active).

As to `CCCCC(CC)COC(=O)c1ccc(O)cc1` (centres undefined), the Potency in [1] is 43.5 µM (active); in experiment [3], 43.1 µM (active) and 48.6 µM (active); in experiment [6], 48.6 µM (active). Further, the Potency entry in [4] and in experiment [5] was “inactive” in each case.

Turning to `O=C1OC(=O)c2cccc3cccc1c23`, the Potency entry in experiment [1], in [4] and in [5] was “inactive” each time. In addition, the values for the Potency in experiment [3] and in experiment [6] were 15.5 µM (active) and 13.8 µM (active), respectively.

In the case of `CC(C)OC(=O)c1cc(C(=O)OC(C)C)cc([N+](=O)[O-])c1`, the Potency result in experiment [1] and in experiment [4] was “inactive” each time. The Potency in experiment [6] is 55.8 µM (active).

`O=C(Oc1ccccc1)c1cccc(C(=O)Oc2ccccc2)c1`: the Potency entry in [1], in experiment [4], in [7], in experiment [5] and in [9] was “inactive” throughout. The Potency in experiment [3] was 72.3 µM (active); in experiment [6] it was 67 µM (active).

For the compound `CC(C)(C)CC(C)(C)c1ccccc1O`, the Potency in experiment [1] was 34.9 µM (active); in experiment [3] it was 24.5 µM (active); in [6], 54.8 µM (active); in experiment [4], 39.1 µM (active). In addition, the Potency result in experiment [5] was “inactive”.
